Source: PubChem BioAssay (EPA / NIEHS)
Values joined by “and” are separate entries in the source; they are usually repeats but may differ in a detail not shown here. Equal values may be shown once. A structure can be active in one record and inactive in another. Active and inactive are the calls of the source. How the source made its calls: active means hit-call score of the fitted dose curve at least 0.9, where 1 is the maximum; inactive means score below 0.9.

What was measured:
[1] = read-out: Urokinase-type plasminogen activator receptor (uPAR), PLAUR (gene 5329); test: BSK_4H_uPAR: BioMAP Diversity Plus: 4H Assay for Urokinase-type plasminogen activator receptor (uPAR) Biomarker Activity (AID 2283030); settings: primary human endothelial cells (HUVEC); actives raise or lower the signal
Procedure, shortened: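 Endpoint derived via bidirectional curve fitting against DMSO baseline; readout was ELISA detection of uPAR on umbilical vein endothelial cells at 24 h post-treatment, with SRB-stained parallel cultures assessing cytotoxicity.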

[2] = read-out: Vascular endothelial growth factor receptor 2 (Homo sapiens) (UniProt P35968); test: BSK_4H_VEGFRII: BioMAP Diversity Plus: 4H Assay for Vascular endothelial growth factor receptor 2 (VEGFR2) Biomarker Activity (AID 2283031); settings: primary human endothelial cells (HUVEC); actives raise or lower the signal;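 on AC50: cell-surface VEGFR2 protein level quantified by ELISA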
Procedure, shortened: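 In this multiplexed HUVEC system, biomarker ELISA was performed after 24 h chemical exposure. Parallel SRB staining (TCA fixation, 560 nm) tracked cytotoxicity; DMSO served as baseline.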

[3] = read-out: Human Leukocyte Antigen - DR isotype (HLADR), HLA-DRA (gene 3122); test: BSK_BE3C_HLADR: BioMAP Diversity Plus: BE3C Assay for Human Leukocyte Antigen - DR isotype (HLADR) Biomarker Activity (AID 2283032); settings: primary human bronchial epithelial cells; actives raise or lower the signal
Procedure, shortened: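 Human primary bronchial epithelial cells (BE3C system) exposed to compound for 24 hours; cell-surface HLA-DR measured by ELISA, fitted bidirectionally relative to DMSO. Total protein by SRB in parallel cultures tracked cytotoxicity.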

[4] = read-out: Vascular cell adhesion molecule 1 (VCAM1), VCAM1 (gene 7412); test: BSK_4H_VCAM1: BioMAP Diversity Plus: 4H Assay for Vascular cell adhesion molecule 1 (VCAM1) Biomarker Activity (AID 2283033); settings: primary human endothelial cells (HUVEC); actives raise or lower the signal
Procedure, shortened: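 Primary human umbilical vein endothelial cells, 4H stimulation system, treated for 24 h; cell-surface VCAM-1 quantified by ELISA. Bidirectional fitting against DMSO; cytotoxicity tracked by SRB total-protein staining in parallel cultures.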

[5] = read-out: Interferon-gamma inducible Protein 10 (IP10), CXCL10 (gene 3627); test: BSK_BE3C_IP10: BioMAP Diversity Plus: BE3C Assay for Interferon-gamma inducible Protein 10 (IP10) Biomarker Activity (AID 2283034); settings: primary human bronchial epithelial cells; actives raise or lower the signal
Procedure, shortened: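 Primary human bronchial epithelial cells, with IP-10 measured by ELISA 24 hours after chemical dosing. Bidirectional fit against DMSO; cytotoxicity checked by SRB total protein staining in parallel cultures.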

[6] = read-out: Transforming growth factor beta 1 (TGFb1), TGFB1 (gene 7040); test: BSK_BE3C_TGFb1: BioMAP Diversity Plus: BE3C Assay for Transforming growth factor beta 1 (TGFb1) Biomarker Activity (AID 2283036); settings: primary human bronchial epithelial cells; actives raise or lower the signal
Procedure, shortened: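 Primary human bronchial epithelial cells dosed with chemical; TGF-b1 measured by ELISA 24 h after dosing. Bidirectional curve fitting against DMSO negative control; SRB total-protein staining in parallel cultures gauged cytotoxicity.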

[7] = read-out: Plasminogen activator inhibitor-1 (PAI1), SERPINE1 (gene 5054); test: BSK_BE3C_PAI1: BioMAP Diversity Plus: BE3C Assay for Plasminogen activator inhibitor-1 (PAI1) Biomarker Activity (AID 2283037); settings: primary human bronchial epithelial cells; actives raise or lower the signal
Procedure, shortened: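 Primary human bronchial epithelial cells (BE3C system) exposed 24 h; PAI-1 quantified by ELISA. Parallel sulforhodamine B staining of total protein flags cytotoxicity. Bidirectional fit versus DMSO.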

[8] = read-out: urokinase plasminogen activator (uPA), PLAU (gene 5328); test: BSK_BE3C_uPA: BioMAP Diversity Plus: BE3C Assay for urokinase plasminogen activator (uPA) Biomarker Activity (AID 2283038); settings: primary human bronchial epithelial cells; actives raise or lower the signal
Procedure, shortened: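 Using confluent primary human lung bronchial epithelial cultures, we dosed chemicals, waited 24 h, then ran a uPA ELISA, fitting bidirectionally against DMSO.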

[9] = read-out: Urokinase-type plasminogen activator receptor (uPAR), PLAUR (gene 5329); test: BSK_BE3C_uPAR: BioMAP Diversity Plus: BE3C Assay for Urokinase-type plasminogen activator receptor (uPAR) Biomarker Activity (AID 2283039); settings: primary human bronchial epithelial cells; actives raise or lower the signal
Procedure, shortened: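 Primary human bronchial epithelial cells dosed for 24 h; uPAR quantified by ELISA with bidirectional fitting against DMSO. Overt cytotoxicity assessed in parallel cultures by SRB total-protein staining (0.1% SRB, 560 nm).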

[10] = read-out: Monokine induced gamma interferon (MIG), CXCL9 (gene 4283); test: BSK_BE3C_MIG: BioMAP Diversity Plus: BE3C Assay for Monokine induced gamma interferon (MIG) Biomarker Activity (AID 2283035); settings: primary human bronchial epithelial cells; actives raise or lower the signal
Procedure, shortened: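 MIG level was determined by ELISA after 24 h chemical treatment of primary human bronchial epithelial cells. Values were fitted bidirectionally with DMSO as the negative control and activity baseline.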

Measured: AC50

CC(C)OC(=O)Nc1cccc(Cl)c1
not listed: [10]
inactive: all other assays above

CCOCN(C(=O)CCl)c1c(C)cccc1CC
active: [3] 15.3 µM | [4] 19.2 µM | [5] 16.5 µM
inactive: all other assays above

O=S1OCC2C(CO1)C1(Cl)C(Cl)=C(Cl)C2(Cl)C1(Cl)Cl (stereo unspecified)
active: [1] 30.5 µM | [2] 34.8 µM | [3] 26.6 µM | [4] 36.5 µM | [5] 17.8 µM | [6] 39.1 µM | [7] 28.8 µM | [8] 30.3 µM | [9] 30700 nM

O=C1c2ccccc2C(=O)N1SC(Cl)(Cl)Cl
active: [3] 30.6 µM | [5] 35 µM | [10] 35.7 µM | [6] 31.6 µM | [7] 20 µM | [8] 28.7 µM | [9] 34700 nM
inactive: [1] | [2] | [4]

CCCN(CCC)c1c([N+](=O)[O-])cc(C(F)(F)F)cc1[N+](=O)[O-]
active: [4] 28.2 µM | [5] 25.1 µM
inactive: all other assays above

COC(=O)c1ccccc1S(=O)(=O)NC(=O)Nc1nc(C)nc(OC)n1
active: [9] 173 nM
inactive: all other assays above

OCCOc1ccccc1
not listed: [10]
inactive: all other assays above

Cc1[nH]c(=O)n(C(C)(C)C)c(=O)c1Cl
inactive: all assays above

CCC(C)Nc1c([N+](=O)[O-])cc(C(C)(C)C)cc1[N+](=O)[O-] (stereo unspecified)
active: [2] 21 µM | [4] 15.8 µM
not listed: [10]
inactive: all other assays above

CNC(=O)/C=C(\C)OP(=O)(OC)OC
inactive: all assays above

O=C(Nc1ccccc1)Nc1cnns1
not listed: [10]
inactive: all other assays above

Oc1cc(Cl)ccc1Oc1ccc(Cl)cc1Cl
active: [1] 14.7 µM [middle of 4 runs] | [2] 6.66 µM and 9.59 µM | [3] 30.3 µM [middle of 4 runs] | [4] 23.8 µM [middle of 4 runs] | [5] 29.3 µM [middle of 4 runs] | [6] 27.5 µM [middle of 4 runs] | [7] 30.1 µM [middle of 4 runs] | [8] 31.2 µM [middle of 4 runs] | [9] 30.5 µM [middle of 4 runs]
inactive: [2]

N#CN
active: [6] 0.638 µM
inactive: all other assays above

CNC(=O)Oc1ccccc1OC(C)C
inactive: all assays above

C[C@H]1[C@H](c2ccc(Cl)cc2)SC(=O)N1C(=O)NC1CCCCC1
active: [3] 12.6 µM | [4] 7.61 µM | [7] 10.6 µM
not listed: [10]
inactive: all other assays above

O=S(=O)(O)C(F)(F)C(F)(F)C(F)(F)C(F)(F)C(F)(F)C(F)(F)C(F)(F)C(F)(F)F
active: [1] 463 nM and 14.2 µM | [3] 23.1 µM [middle of 8 runs] | [5] 17.3 µM [middle of 7 runs] | [6] 28.6 µM and 12.1 µM and 19.2 µM | [8] 32 µM [middle of 4 runs] | [9] 33.2 µM and 32.7 µM and 6.81 µM
inactive: [1] | [2] | [4] | [6] | [7] | [8] | [9]

O=C(O)C(F)(F)C(F)(F)C(F)(F)C(F)(F)C(F)(F)C(F)(F)C(F)(F)F
inactive: [1] | [2] | [3] | [4] | [5] | [10] | [6] | [7] | [8] | [9]
active: [1] 1.49 µM | [5] 43.9 µM [middle of 4 runs]

COP(=S)(OC)Oc1ccc(SC)c(C)c1
active: [9] 148 nM
not listed: [10]
inactive: all other assays above

CC(C)(C)C(O)C(Oc1ccc(Cl)cc1)n1cncn1 (stereo unspecified)
active: [3] 24.2 µM
inactive: [1] | [2] | [3] | [4] | [5] | [6] | [7] | [8] | [9]

CNC(=O)CSP(=S)(OC)OC
inactive: all assays above

CCCN(CCOc1c(Cl)cc(Cl)cc1Cl)C(=O)n1ccnc1
active: [3] 29.3 µM | [5] 29.9 µM | [7] 30.9 µM | [8] 32 µM
not listed: [10]
inactive: all other assays above

O=[N+]([O-])/N=C1\NCCN1Cc1ccc(Cl)nc1
inactive: all assays above

COc1cc(OC)nc(NC(=O)NS(=O)(=O)c2cc(NC=O)ccc2C(=O)N(C)C)n1
not listed: [10]
inactive: all other assays above

CN1CSC(=S)N(C)C1
active: [3] 20 µM | [4] 16.9 µM
inactive: all other assays above

Oc1ccc(Cl)cc1Cc1ccccc1
active: [1] 34 µM [middle of 7 runs] | [2] 23.8 µM | [3] 34.7 µM [middle of 7 runs] | [4] 31 µM [middle of 6 runs] | [5] 35.3 µM [middle of 7 runs] | [6] 33.9 µM [middle of 7 runs] | [7] 34.4 µM [middle of 7 runs] | [8] 36.3 µM [middle of 7 runs] | [9] 32.1 µM [middle of 7 runs]
inactive: [2]

O=C(O)COc1ccc(Cl)cc1Cl
active: [9] 152 nM
inactive: all other assays above
